Test results as given in PubChem BioAssay (Tox21).
Inconclusive results are not listed. A call without a number means that no potency is given here. The source made the active and inactive calls. The call rests on the fitted dose curve; in most records, active means well fitted cell-killing curve with a large enough effect in the repeat runs; inconclusive means weak or mixed curves, or effect the other way; inactive means flat fitted curve, though single readings scatter.

Test: qHTS RealTime-Glo MT Cell Viability Assay in HEK293 cells - 8 hour (AID 1224887); further: top concentration of the series differs between compounds; nearly all actives have a fitted effect of over 50% in size
Conditions: RealTime-Glo luminescence; series mostly up to 76.8 µM
Source text: U.S. Tox21 Program National Center for Advancing Translational Sciences [NCATS] NIH Chemical Genomics Center [NCGC] U.S. Environmental Protection Agency [EPA] National Institutes of Environmental Health Sciences [NIEHS] National Toxicology Program [NTP] U.S. Food and Drug Administration [FDA] Tox21 Assay Overview: Measure of cell viability is critical in the cell-base assay. Analysis of cell viability is necessary for the characterization of cell responses to cytotoxic drugs and environmental stress. A RealTime-Glo MT Cell Viability Assay to monitor cell viability in real time of continues cell culture during 40 hours of compound treatment was used to screen Tox21 10K library compounds in Hek293 cells. The RealTime-Glo MT Cell Viability Assay is a nonlytic, homogeneous, bioluminescent method to measure cell viability in real time using a simple, plate-based method. The assay involves adding NanoLuc luciferase and a cell-permeant prosubstrate to cells in culture. Viable cells reduce the proprietary prosubstrate to generate a substrate for NanoLuc luciferase. This substrate diffuses from cells into the surrounding culture medium, where it is rapidly used by the NanoLuc Enzyme to produce a luminescent signal. The signal correlates with the number of viable cells, making the assay well suited for cytotoxicity studies.
Tox21 Assay Protocol Summary: The mixture of Hek293 cell suspension and reagents were dispensed at 600cells/6 ul/well in 1536-well tissue culture treated black solid bottom plates using a Multidrop dispenser. After the assay plates were incubated at a 37 C/5% CO2 incubator for 5 hours, 23 nL of compounds dissolved in DMSO, positive and negative controls was transferred to the assay plate by a pintool work station. The plates were incubated at 37 C for 40 hours. The luminescence intensity were measured at 0h, 8h, 16h, 24h, 32h and 40h time points using ViewLux plate reader during compound treatment.

Structure (SMILES) | Potency
Cc1ccc2cc(C)ccc2c1 | inactive
CC(C)(C)C(=O)C(Cl)Cl | inactive
CS(=O)(=O)Cl | inactive
Cc1cccc2sc3nncn3c12 | inactive
C=C(C)[C@H]1CN[C@H](C(=O)O)[C@H]1CC(=O)O | inactive
C=CCCC#N | inactive
NC1(c2ccccc2)CCCCC1 | inactive
N[C@@H](Cc1ccc(Oc2cc(I)c(O)c(I)c2)c(I)c1)C(=O)O | inactive
O=c1[nH]oc2c1CCNC2 | inactive
CN(C)C(=O)Oc1cc(OC(=O)N(C)C)cc(C(O)CNC(C)(C)C)c1 (stereo not given) | inactive
COC[C@@H](NC(C)=O)C(=O)NCc1ccccc1 | inactive
CCCCCCCC(=O)Cl | inactive
COP(=O)(OC)O/C(C)=C/C(=O)N(C)C | inactive
CCCC(C)(COC(N)=O)COC(N)=O | inactive
CCc1cc(OC)c(C[C@H](C)N)cc1OC | inactive
CC[C@H](N)c1ccccc1 | inactive
O=P(O)(O)c1ccccc1 | inactive
CCOC(=O)NC(C)(C)Cc1ccc(Cl)cc1 | inactive
CC(C)c1ccc(O)cc1 | inactive
BrCC1CO1 (stereo not given) | inactive

Structure (SMILES) | Potency
O=C(Cl)CCl | inactive
C=CC1(C)OC(=O)N(c2cc(Cl)cc(Cl)c2)C1=O (stereo not given) | inactive
C=C(Cl)CCl | inactive
CN(C)C1CCCCC1 | inactive
COC(=O)[C@@H](N)CCCN/C(N)=N/[N+](=O)[O-] | inactive
C=CCc1cc(OC)c2c(c1)OCO2 | inactive
C=C1CC[C@@]2(O)[C@H]3Cc4ccc(O)c5c4[C@@]2(CCN3CC2CC2)[C@H]1O5 | inactive
O=C(NC(O)C(Cl)(Cl)Cl)NC(O)C(Cl)(Cl)Cl (stereo not given) | inactive
Cc1ccc(Cl)c(O)c1 | inactive
CC(C)(C)c1cc(O)ccc1O | inactive
CCC1(c2ccccc2)CCC(=O)NC1=O (stereo not given) | inactive
CCC1(c2ccccc2)C(=O)N(COC)C(=O)N(COC)C1=O | inactive
CCCCCCCCBr | inactive
CCN1CCCC1CNC(=O)C(O)(c1ccccc1)c1ccccc1 (stereo not given) | inactive
O=c1[nH]c2ccccc2n1C1CCNCC1 | inactive
Cl/C=C/CCl | inactive
CCCOC(=O)c1cncn1C(C)c1ccccc1 (stereo not given) | inactive
O=c1[nH]c2ccccc2o1 | inactive
C(COCC1CO1)OCC1CO1 (stereo not given) | inactive
CC(O)CCl (stereo not given) | inactive
